According to PubChem BioAssay AID1159580 (chemical genetic matrix, 2015):
“And” between values parts separate entries of the source, which are not always exact repeats. Identical values can stand only once. The campaign covered roughly 5,500 compounds. About 2,000 (36%) were called active. Not shown: some 18% with an inconclusive outcome. Cut-off read from the data, not from the text of the source: active = normalized growth mostly below about 0.91 (no sharp cut-off); inconclusive = no clear call, values can overlap the other calls; inactive = mostly above about 0.92. The list shows a part of the results.

Assay: chemical genetic growth profiling, strain panel (AID 1159580);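 note: tested at 20 µM; growth read once vehicle control cultures reached saturation at 30 °C; 1 = growth at the plate median or of vehicle wells; lower values mean less growth of the strain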
Conditions: S. cerevisiae deletion strains, growth OD

Measured: normalized growth

NC[C@H]1O[C@H](O[C@H]2[C@H](O)[C@@H](O[C@H]3O[C@H](CO)[C@@H](O)[C@H](N)[C@H]3O)[C@H](N)C[C@@H]2N)[C@H](N)[C@@H](O)[C@@H]1O
inactive: locus YAL021C, strain ccr4, stronger effect = lower value 0.999 | locus YAL026C, strain drs2, stronger effect = lower value 0.992 | locus YAL030W, strain snc1, stronger effect = lower value 0.996 | locus YBL061C, strain skt5, stronger effect = lower value 0.992 | locus YBR009C, strain hhf1, stronger effect = lower value 1.03 | locus YBR021W, strain FUR4, stronger effect = lower value 0.902 | locus YBR023C, strain chs3, stronger effect = lower value 1 | locus YBR171W, strain sec66, stronger effect = lower value 0.989 | locus YBR229C, strain ROT2, stronger effect = lower value 0.995 | locus YBR231C, strain swc5, stronger effect = lower value 0.997 | locus YBR279W, strain paf1, stronger effect = lower value 0.993 | locus YCL011C, strain gbp2, stronger effect = lower value 0.998 | locus YCL016C, strain dcc1, stronger effect = lower value 1.01 | locus YCL029C, strain bik1, stronger effect = lower value 0.977 | locus YCL061C, strain MRC1, stronger effect = lower value 0.993 | locus YCL069W, strain vba3, stronger effect = lower value 0.989 | locus YCR088W, strain abp1, stronger effect = lower value 0.992 | locus YDL005C, strain med2, stronger effect = lower value 0.992 | locus YDL035C, strain GPR1, stronger effect = lower value 0.99 | locus YDL040C, strain nat1, stronger effect = lower value 0.997 | locus YDL074C, strain BRE1, stronger effect = lower value 0.955 | locus YDL101C, strain DUN1, stronger effect = lower value 0.991 | locus YDL185W, strain tfp1, stronger effect = lower value 0.95 | locus YDL192W, strain arf1, stronger effect = lower value 1 | locus YDR001C, strain nth1, stronger effect = lower value 0.989 | locus YDR069C, strain doa4, stronger effect = lower value 0.99 | locus YDR101C, strain arx1, stronger effect = lower value 0.943 | locus YDR137W, strain rgp1, stronger effect = lower value 1.01 | locus YDR150W, strain NUM1, stronger effect = lower value 0.98 | locus YDR159W, strain sac3, stronger effect = lower value 0.983 | locus YDR162C, strain NBP2, stronger effect = lower value 1.01 | locus YDR195W, strain ref2 0.937 | locus YDR297W, strain sur2, stronger effect = lower value 0.986 | locus YDR318W, strain mcm21, stronger effect = lower value 1 | locus YDR334W, strain swr1, stronger effect = lower value 0.985 | locus YDR335W, strain msn5, stronger effect = lower value 0.994 | locus YDR388W, stronger effect = lower value 0.98 | locus YDR392W, strain spt3, stronger effect = lower value 1.04 | locus YDR502C, strain sam2, stronger effect = lower value 1.01 | locus YEL003W, strain gim4, stronger effect = lower value 0.991 | locus YEL037C, strain rad23, stronger effect = lower value 1 | locus YEL061C, strain CIN8 (second series), stronger effect = lower value 0.982 | locus YEL061C, strain CIN8, stronger effect = lower value 0.996 | locus YER015W, strain faa2, stronger effect = lower value 1 | locus YER016W, strain bim1, stronger effect = lower value 0.988 | locus YER110C, stronger effect = lower value 0.957 | locus YER111C, strain swi4, stronger effect = lower value 0.998 | locus YER155C, strain BEM2 (second series), stronger effect = lower value 0.993 | locus YER155C, strain BEM2, stronger effect = lower value 0.994 | locus YER167W, strain BCK2, stronger effect = lower value 1 | locus YFR010W, strain ubp6, stronger effect = lower value 0.987 | locus YGL078C, strain dbp3, stronger effect = lower value 0.99 | locus YGL086W, strain mad1, stronger effect = lower value 0.952 | locus YGL167C, strain pmr1, stronger effect = lower value 1 | locus YGL173C, strain kem1, stronger effect = lower value 0.99 | locus YGL227W, strain vid30, stronger effect = lower value 0.984 | locus YGL240W, strain doc1, stronger effect = lower value 0.985 | locus YGL248W, strain PDE1, stronger effect = lower value 1.02 | locus YGL253W, strain hxk2, stronger effect = lower value 0.993 | locus YGR078C, strain PAC10, stronger effect = lower value 1.01 | locus YGR135W, strain pre9, stronger effect = lower value 1.01 | locus YGR252W, strain gcn5, stronger effect = lower value 1.18 | locus YHR013C, strain ard1, stronger effect = lower value 1 | locus YHR027C, strain rpn1, stronger effect = lower value 0.989 | locus YHR030C, strain SLT2, stronger effect = lower value 0.978 and 1.08 | locus YHR079C, strain IRE1 (second series), stronger effect = lower value 0.974 | locus YHR079C, strain IRE1, stronger effect = lower value 1.07 | locus YHR094C, strain hxt1, stronger effect = lower value 0.992 | locus YHR129C, strain ARP1, stronger effect = lower value 0.997 | locus YHR142W, strain chs7, stronger effect = lower value 0.991 | locus YHR200W, strain rpn10, stronger effect = lower value 0.98 | locus YIL066C, strain RNR3, stronger effect = lower value 0.99 | locus YIL073C, strain SPO22, stronger effect = lower value 0.915 | locus YIL125W, strain kgd1, stronger effect = lower value 0.974 | locus YIR030C, strain dcg1, stronger effect = lower value 1 | locus YJL092W, strain hpr5, stronger effect = lower value 0.986 | locus YJL095W, strain BCK1 (second series), stronger effect = lower value 0.994 | locus YJL095W, strain BCK1, stronger effect = lower value 1.04 and 1.07 | locus YJL115W, strain asf1, stronger effect = lower value 0.988 | locus YJL129C, strain trk1, stronger effect = lower value 0.988 | locus YJL134W, strain LCB3, stronger effect = lower value 0.976 | locus YJL154C, strain vps35, stronger effect = lower value 0.994 | locus YJL164C, strain tpk1, stronger effect = lower value 1 | locus YJL166W, strain qcr8, stronger effect = lower value 0.996 | locus YJL168C, strain set2, stronger effect = lower value 0.984 | locus YJL187C, strain SWE1 (second series), stronger effect = lower value 1.01 | locus YJR043C, strain POL32, stronger effect = lower value 1.01 | locus YJR066W, strain TOR1, stronger effect = lower value 1.02 | locus YKL009W, strain mrt4, stronger effect = lower value 0.97 | locus YKL068W, stronger effect = lower value 0.966 | locus YKL085W, strain MDH1 (second series), stronger effect = lower value 0.993 | locus YKL085W, strain MDH1, stronger effect = lower value 0.993 | locus YKL160W, strain elf1, stronger effect = lower value 0.994 | locus YKR001C, strain vps1, stronger effect = lower value 0.986 | locus YKR026C, strain gcn3, stronger effect = lower value 0.984 | locus YKR091W, strain srl3, stronger effect = lower value 0.983 | locus YLL001W, strain dnm1, stronger effect = lower value 0.988 | locus YLL026W, stronger effect = lower value 1 | locus YLL041C, strain sdh2, stronger effect = lower value 1.01 | locus YLR027C, strain aat2, stronger effect = lower value 0.999 | locus YLR039C, strain RIC1, stronger effect = lower value 1.01 | locus YLR058C, strain SHM2, stronger effect = lower value 0.999 | locus YLR102C, strain apc9, stronger effect = lower value 0.973 | locus YLR113W, strain HOG1, stronger effect = lower value 1.04 | locus YLR221C, strain rsa3, stronger effect = lower value 0.997 | locus YLR258W, strain gsy2, stronger effect = lower value 0.995 | locus YLR262C, strain YPT6 (second series), stronger effect = lower value 1.02 | locus YLR262C, strain YPT6, stronger effect = lower value 0.984 | locus YLR268W, strain sec22, stronger effect = lower value 0.959 | locus YLR320W, strain mms22, stronger effect = lower value 1 | locus YLR330W, strain CHS5, stronger effect = lower value 0.984 | locus YLR342W, strain FKS1 (second series), stronger effect = lower value 0.999 | locus YLR342W, strain FKS1, stronger effect = lower value 0.988 | locus YLR357W, strain rsc2, stronger effect = lower value 0.992 | locus YLR370C, strain arc18, stronger effect = lower value 1.02 | locus YLR371W, strain rom2, stronger effect = lower value 0.996 | locus YLR384C, strain iki3, stronger effect = lower value 1.01 | locus YLR418C, strain cdc73, stronger effect = lower value 1.06 | locus YML016C, strain PPZ1, stronger effect = lower value 0.992 | locus YML032C, strain rad52, stronger effect = lower value 1.04 | locus YML120C, strain ndi1, stronger effect = lower value 0.994 | locus YML124C, strain tub3, stronger effect = lower value 0.991 | locus YMR058W, strain fet3, stronger effect = lower value 0.997 | locus YMR078C, strain ctf18, stronger effect = lower value 1.01 | locus YMR125W, strain sto1, stronger effect = lower value 1.01 | locus YMR129W, stronger effect = lower value 0.99 | locus YMR205C, strain PFK2, stronger effect = lower value 1 | locus YMR223W, strain ubp8, stronger effect = lower value 1.02 | locus YMR231W, strain pep5, stronger effect = lower value 0.997 | locus YMR263W, strain SAP30, stronger effect = lower value 0.992 | locus YMR307W, strain GAS1, stronger effect = lower value 1.16 | locus YNL067W, strain RPL9B, stronger effect = lower value 1.01 | locus YNL071W, strain lat1, stronger effect = lower value 0.998 | locus YNL183C, strain NPR1, stronger effect = lower value 1.02 | locus YNL209W, strain ssb2, stronger effect = lower value 0.992 | locus YNL233W, strain BNI4, stronger effect = lower value 1.01 | locus YNL248C, strain rpa49, stronger effect = lower value 1 | locus YNL250W, strain rad50, stronger effect = lower value 0.96 | locus YNL271C, strain bni1, stronger effect = lower value 0.997 | locus YNL298W, strain CLA4, stronger effect = lower value 0.984 | locus YNL307C, strain MCK1, stronger effect = lower value 0.981 | locus YNL322C, strain KRE1 (second series), stronger effect = lower value 1 | locus YNR049C, strain mso1, stronger effect = lower value 1.02 | locus YNR052C, strain pop2, stronger effect = lower value 1 | locus YOL012C, strain htz1 1.19 | locus YOL147C, strain pex11, stronger effect = lower value 0.989 | locus YOR001W, strain rrp6, stronger effect = lower value 1.01 | locus YOR061W, strain CKA2, stronger effect = lower value 1 | locus YOR069W, strain VPS5, stronger effect = lower value 0.986 | locus YOR070C, strain gyp1, stronger effect = lower value 1.01 | locus YOR080W, strain dia2, stronger effect = lower value 1 | locus YOR083W, strain WHI5, stronger effect = lower value 1.01 | locus YOR106W, strain vam3, stronger effect = lower value 1.02 | locus YOR136W, strain idh2, stronger effect = lower value 0.972 | locus YOR184W, strain ser1, stronger effect = lower value 0.972 | locus YOR231W, strain MKK1, stronger effect = lower value 1.04 | locus YOR265W, strain rbl2, stronger effect = lower value 1 | locus YOR270C, strain vph1, stronger effect = lower value 0.968 | locus YOR290C, strain snf2, stronger effect = lower value 1 | locus YOR316C, strain cot1, stronger effect = lower value 0.978 | locus YPL051W, strain arl3, stronger effect = lower value 1 | locus YPL055C, strain LGE1, stronger effect = lower value 1.01 | locus YPL078C, strain atp4, stronger effect = lower value 1.02 | locus YPL106C, strain sse1, stronger effect = lower value 1.01 | locus YPL240C, strain hsp82, stronger effect = lower value 0.988 | locus YPL256C, strain CLN2, stronger effect = lower value 1.08 | locus YPR119W, strain clb2, stronger effect = lower value 0.993 | locus YPR141C, strain kar3, stronger effect = lower value 0.982 | locus YPR163C, strain tif3, stronger effect = lower value 0.998 | locus YPR167C, strain met16, stronger effect = lower value 0.991 | strain wtn01, stronger effect = lower value 0.948
